For 15 compounds, growth results are on record in PubChem BioAssay (NCI).

About 83,000 compounds went through this panel and 20% of them were active in at least one assay; those are over-represented in the sample as a whole.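 Testing used 96-well plates and a 48-hour single-concentration exposure. Example: -40 means 40% of the starting cells died.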 Unmarked numbers belong to inactive results. Active and inactive are the calls of the source. The calls were made as follows: active = growth percent below 10; inactive = the rest.

This experiment deals with OVCAR-4 ovarian. In words: NCI-60 one-dose screen, 48 h (100 = growth as untreated, 0 = no growth, -100 = all killed). The note with it: 10 µM unless noted.
With `C#CCOc1ccc(C(Nc2ccc(OC)cc2)c2nnnn2C2CCCCC2)cc1` (stereo not given), the growth is 103%.
As to `COc1cc(C(=O)c2cc(C(C)=O)c3c4ccccc4ccn23)cc(OC)c1OC`, the growth was 69.1%.
As for `Cc1[nH]nc2ccc(-c3nc4cnc(N5CCN(C)CC5)cn4c3Nc3ccc(F)cc3Br)cc12`, the growth is 64.6%.
The figure for `O=C(Nc1cccc(Cl)c1)Nc1nc2ccc(-c3cccc4ccccc34)cc2s1` is 20.4%; for `Cc1cc(C(=O)Nc2ccc(SC#N)cc2)c(C)o1` it is 104%; for `O=C(NNc1nc2cc(F)c(F)cc2n2cccc12)c1ncccn1` it is 13.4%.
As for `CN1CCN(c2ccc(NC(=O)Nc3ccc4c(ccn4-c4cccc(C(N)=O)n4)c3)cc2C(F)(F)F)CC1`, the figure is 84.9%; as for `O=C(Nc1ccc(Cl)cc1)Nc1nc2ccc([N+](=O)[O-])cc2s1`, -4.3% (active); as for `NC(=O)c1c(NC(=O)c2cccc(OC(F)(F)F)c2)sc2c1CCC(=O)C2`, 13.8%.
As for `O=C(/C=C1\C=CN(CCCCO)c2ccccc21)n1ccc2ccccc21`, the growth was 107%.
Consider `O=C1c2c(c3c4cccnc4[nH]c3c3ccc4ccccc4c23)C(=O)N1CCN1CCNCC1`, for which the growth was 105%.
In the case of `O=C(Nc1ccccc1)Nc1nc2ccc([N+](=O)[O-])cc2s1`, the growth is -4.54% (active).
Take `Cc1cc(Cl)cc(NS(=O)(=O)c2ccc(-c3cnc(C4CC4)o3)cc2)c1`: the growth was 66.2%.
Consider `CCOC(=O)C1=C(C)Nc2nc3ccccc3n2C1c1cccc(Br)c1` (stereo not given), for which the growth was 88.9%.
For the compound `CCOC(=O)c1nn(-c2ccc(C)cc2)c(=O)c2c(N)c(C#N)c(-c3ccc(OC)cc3)cc12`, the growth is 101%.
